Screening results deposited in PubChem BioAssay by National Center for Advancing Translational Sciences (NCATS).
RORgamma inh = inhibitors of mouse ROR gamma transcriptional activity; P51450; Drosophila S2 Gal4-RORgamma UAS-luciferase reporter, 20 h; Potency, µM (series often up to 53.6 µM), hits mostly inhibitors; 5.4% of 310,000 active; further: nearly all actives have a fitted effect of over 60% in size
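Luminescence from a UAS-regulated Photinus luciferase reporter in stably transfected Drosophila Schneider cells is measured; decreased signal marks ROR gamma inhibition. Fusion expression is induced by 700 uM copper sulfate for 20 hr.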
TDP1 inh = TDP1 (human) enzyme inhibition. AID 485290. Q9NUW8. 0.28% of 350,000 active. recombinant TDP1, AlphaScreen DNA substrate cleavage. Potency, µM (highest dose often 130 µM), usual class: inhibitors; further: nearly all actives have a fitted effect of over 40% in size
Target sequence (Q9NUW8 whole entry, looked up): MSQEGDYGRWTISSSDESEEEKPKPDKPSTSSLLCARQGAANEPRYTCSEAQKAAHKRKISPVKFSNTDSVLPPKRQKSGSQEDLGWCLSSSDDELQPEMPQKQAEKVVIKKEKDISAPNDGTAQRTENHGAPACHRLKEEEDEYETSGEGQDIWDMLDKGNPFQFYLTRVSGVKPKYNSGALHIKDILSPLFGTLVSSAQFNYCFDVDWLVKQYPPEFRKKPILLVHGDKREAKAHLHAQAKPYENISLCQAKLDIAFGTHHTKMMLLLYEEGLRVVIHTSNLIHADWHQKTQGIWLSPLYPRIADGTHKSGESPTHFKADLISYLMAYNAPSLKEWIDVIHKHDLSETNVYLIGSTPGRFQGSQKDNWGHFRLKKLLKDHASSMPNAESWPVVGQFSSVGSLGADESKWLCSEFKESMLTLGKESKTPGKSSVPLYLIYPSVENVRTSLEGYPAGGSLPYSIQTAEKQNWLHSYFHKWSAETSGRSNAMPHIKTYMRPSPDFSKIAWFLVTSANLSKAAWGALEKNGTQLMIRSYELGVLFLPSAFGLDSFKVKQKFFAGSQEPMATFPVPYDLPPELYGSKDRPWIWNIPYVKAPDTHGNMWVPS
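Steps: enzyme plus compound, 15 min RT; add biotin/phosphotyrosine-FITC oligonucleotide (15 nM final), react 5 min; add donor/acceptor beads (10 ug/ml final), 10 min; read AlphaScreen. Tdp1 at 1 nM final.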
DT40 TDP1 no CPT = qHTS for Inhibitors of human tyrosyl-DNA phosphodiesterase 1 (TDP1): qHTS in cells in absence of CPT; DT40 Tdp1-/- hTDP1 cells, no CPT, ATP luminescence, 48 h; Potency, µM (top dose mostly 46.2 µM), most hits filed as inhibitors; 15% of 420,000 active; further: nearly all actives have a fitted effect of over 55% in size
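Chicken DT40 Tdp1-/- cells stably complemented with human TDP1 were seeded at 400 cells/well with DMSO in place of 20 nM camptothecin. After compound pinning, cells grew at least 48 hr at 37 °C; viability read by CellTiter-Glo luminescence.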
Gal4-VP16 FLuc = counter-screen for ROR gamma inhibitors: Gal4-VP16 reporter; Drosophila S2 Gal4-VP16 UAS-luciferase, luminescence, 20 h; Potency, µM (top dose mostly 53.6 µM), actives largely listed as inhibitors; 3.5% of 310,000 active; AID 2546;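 further: Gal4-VP16 expression switched on by copper sulfate through the metallothionein promoter; nearly all actives have a fitted effect of over 50% in size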
TDP1 cell CPT = growth inhibition of DT40 Tdp1-/-;hTDP1 cells with camptothecin (screen for TDP1 inhibitors); Potency, µM (top dose mostly 46.2 µM), most hits filed as inhibitors; chicken DT40 Tdp1-/-;hTDP1 cells + 20 nM CPT, ATP luminescence, 48 h; AID 686979; 12% of 420,000 active; further: nearly all actives have a fitted effect of over 55% in size
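Chicken DT40 Tdp1-/- cells stably complemented with human TDP1 were seeded at 400 cells/well in medium containing 20 nM camptothecin, exposed to pin-transferred compounds, and grown at 37 °C for at least 48 hr. Viability was read as ATP luminescence.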
Hits are given with their value; 0 = inactive; ? = inconclusive; - = no result given; [ ] = another dose, or the depositor's remark. Most compounds without a hit are left out; they make up all but 19% or so of the library. The call rests on the fitted dose curve; in most records, active means well fitted curve in the direction sought with a large enough effect; inconclusive means small, poorly fitted or top-dose-only effect, or another doubt; inactive means no such curve, though single readings can be large; an effect the other way counts as inactive or inconclusive.

SMILES | RORgamma inh | TDP1 inh | DT40 TDP1 no CPT | Gal4-VP16 FLuc | TDP1 cell CPT
COC(=O)c1c(C)oc2ccc(N(C(C)=O)S(=O)(=O)c3ccccc3)cc12 | ? | - | 0 | ? | 14.6µM
COc1ccc(NC(=O)CSc2nc(NS(=O)(=O)c3ccccc3)cc(=O)[nH]2)cc1 | ? | - | 0 | 0 | 0
O=C1CCCc2ccccc2N1Cc1cccc(Cl)c1 | 0 | 0 | 9.2µM | 0 | ?
CC(C)CN(CC(C)C)S(=O)(=O)c1cc([N+](=O)[O-])ccc1N1CCCCCC1 | 0 | 0 | 16µM | 0 | ?
O=C(COc1ccc(Br)cc1CO)Nc1ccc(F)cc1 | 0 | 0 | 0 | 0 | 0
O=C(O)C1CCCCC1C(=O)Nc1ccccc1F (stereo not given) | 0 | 0 | 0 | 0 | 0
Clc1ccc(C=NNc2ccccn2)c(Cl)c1 | - | - | 0 | - | 0
Cc1ccc(OCc2nnc(SCc3nc4ccccc4[nH]3)n2Cc2ccco2)cc1 | ? | 0 | 18µM | ? | 15µM
CC1(C)CC(=O)C=C(NC2=CC3OC(c4ccccc4)OCC3OC2=O)C1 (stereo not given) | ? | 0 | 6.5µM | 11µM | 5.8µM
CC(=O)c1ccc(N2CCN(C(=O)C3CCCN(S(=O)(=O)c4ccc(Br)s4)C3)CC2)cc1 (stereo not given) | - | 0[12.3 µM] | 9.2µM | - | 15µM
CC(C)(C)c1ccc(-n2ncc3c2CCCC3NC(=O)CCN2CCCO2)cc1 (stereo not given) | 0 | 0 | ? | ? | 23.1µM
Cc1cc([N+](=O)[O-])nn1CC(=O)NNC(=S)Nc1ccc(F)cc1 | 14µM | 0 | 0 | ? | 0
CCN1C(=NCc2cc(OC)c(OC)c(OC)c2)N[C@@H](c2ccccc2)C(C(=O)OC)=C1C | 0 | 0 | 0 | 0 | ?
Cc1cccc(NC(=O)c2ccc3c(c2)CCN3S(C)(=O)=O)c1C | 0[1.91 µM] | - | 0 | 0 | 0
CCN(CC)C(=O)c1ccc(Nc2nnc(-c3ccc(C)c(S(=O)(=O)NC)c3)c3ccccc23)cc1 | - | 0[12.3 µM] | 21µM | - | 26µM
CCCCNC(=O)CC1N=C2c3ccccc3N=C(SCC(=O)Nc3cccc(OC)c3)N2C1=O (stereo not given) | 0 | 0 | 0 | 0 | 0
CC1CCN(C(=O)CCNS(=O)(=O)c2ccc3c(c2)c(=O)n(C)c(=O)n3C)CC1 | 0 | 0 | 0 | 0 | 0
CCn1c(SCC(=O)Nc2cccc(NC(=O)c3ccco3)c2)nnc1-c1cccs1 | 0 | 0 | 16µM | 0 | ?
COc1ccc2[nH]c(S(=O)Cc3ncc(C)c(OC)c3C)nc2c1 (stereo not given) | 0 | - | 16µM | 0 | ?
CCOC(=O)c1c(C)oc2c1c(C=NCCO)c(O)c1ccccc12 | 11.2µM | 0 | ? | ? | 0
COc1ccc(/C=C/C(=O)Nc2cccc(F)c2)cc1 | - | 0[12.3 µM] | ? | - | ?
Cc1c(N2C(=O)c3ccc(F)cc3C2=O)c(=O)n(-c2ccccc2)n1C | 0 | 0 | 0 | 0 | 0
COc1cc(C=C2CN(C)C(=O)C2=O)ccc1O | - | - | 0 | - | 0
Cc1cccc(CC(C)NC(=O)c2oc3c(F)cccc3c2C)n1 (stereo not given) | 0 | - | 10µM | 0 | ?
CC(C)(C)c1ccc(/C=C/C(=O)c2ccc(NC3=NCCCS3)cc2)cc1 | ? | 0 | ? | 5.6µM | 23µM
SMILES | RORgamma inh | TDP1 inh | DT40 TDP1 no CPT | Gal4-VP16 FLuc | TDP1 cell CPT
COc1ccc(NC(=O)CCOc2ccc(C)cc2)c(OC)c1 | 0[1.91 µM] | - | 0 | 0 | 0
N#CCC(=O)N/N=C/c1cn(Cc2cccc3ccccc23)c2ccccc12 | 0 | 0 | 3.7µM | 0 | 5.2µM
COc1ccc(Cl)cc1C(=O)OCC(=O)NC(=O)c1cccn1C | 0 | 0 | 0 | 0 | 0
COc1ccc(CCNC(=O)c2ccc3c(c2)N(Cc2cccc(Cl)c2)C(=O)c2ccccc2S3=O)cc1OC (stereo not given) | - | 0 | ? | - | ?
O=C(N/N=C/c1ccco1)c1ccccc1OCc1ccc(Br)cc1 | 0 | 0 | 23.1µM | 0 | 20.6µM
CCCCC(CC)COC(=O)/C=C/c1ccc(OC)cc1 (stereo not given) | 0[10 µM] | - | 0 | 0 | 0
O=C1CCCc2ccccc2N1Cc1ccccc1 | 0 | 0 | 11.6µM | 0 | 13µM
CCOC(=O)CN(C(=O)CNC(=O)c1cccs1)C(C(=O)NC1CCCC1)c1ccncc1 (stereo not given) | 0 | 0 | 0 | 0 | 0
